Test results reported in publication PMC5540273 (PLoS ONE, 2017).

Legend:
Details in all cases: concentration: 1 μM, replicates: in singlicate; n = 1
DYRK1B = test system: DYRK1B
DYRK2 = test system: DYRK2
EGFR = test system: EGFR
EIF2AK1 = test system: EIF2AK1
EPHA1 = test system: EPHA1
EPHA2 = test system: EPHA2
EPHA3 = test system: EPHA3
EPHA4 = test system: EPHA4
EPHA5 = test system: EPHA5
EPHA6 = test system: EPHA6
EPHA7 = test system: EPHA7
EPHA8 = test system: EPHA8
EPHB1 = test system: EPHB1
EPHB2 = test system: EPHB2
EPHB3 = test system: EPHB3
EPHB4 = test system: EPHB4
EPHB6 = test system: EPHB6
ERBB2 = test system: ERBB2
ERBB3 = test system: ERBB3
ERBB4 = test system: ERBB4
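Also: KINOMEscan kinase panel screen.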

| SMILES | %Inh (DYRK1B) [%] | %Inh (DYRK2) [%] | %Inh (EGFR) [%] | %Inh (EIF2AK1) [%] | %Inh (EPHA1) [%] | %Inh (EPHA2) [%] | %Inh (EPHA3) [%] | %Inh (EPHA4) [%] | %Inh (EPHA5) [%] | %Inh (EPHA6) [%] | %Inh (EPHA7) [%] | %Inh (EPHA8) [%] | %Inh (EPHB1) [%] | %Inh (EPHB2) [%] | %Inh (EPHB3) [%] | %Inh (EPHB4) [%] | %Inh (EPHB6) [%] | %Inh (ERBB2) [%] | %Inh (ERBB3) [%] | %Inh (ERBB4) [%] |
| --- | --- | --- | --- | --- | --- | --- | --- | --- | --- | --- | --- | --- | --- | --- | --- | --- | --- | --- | --- | --- |
| CC(C)(C)c1ccc(C(=O)Nc2cn3cc(-n4ccnc4)ccc3n2)cc1 | 94.8 | 67 | 9 | 0 | 0 | 0 | 16 | 0 | 0 | 12 | 0 | 0 | 3 | 8 | 0 | 0 | 2 | 29 | 8 | 37 |
| COc1cccc(CC(=O)N2CCc3cc(-c4cn(C)c5ncnc(N)c45)ccc32)c1 [GSK2608899] | 22 | 22 | 23 | 87 | 0 | 0 | 19 | 4 | 5 | 10 | 10 | 11 | 24 | 14 | 7 | 0 | 64 | 0 | 0 | 0 |
| O=C(O)C(F)(F)F.O=c1[nH]ccc2nc(N[C@@H]3CCNC3)nc(Nc3ccc4c(c3)S(=O)(=O)CC4)c12 [GSK2181306] | 81 | 52 | 33 | 4 | 12 | 7 | 93.9 | 16 | 0 | 16 | 27 | 24 | 9 | 0 | 5 | 8 | 19 | 8 | 0 | 0 |
| Cn1cc(-c2ccc3c(c2)CCN3C(=O)Cc2cc(F)cc(C(F)(F)F)c2)c2c(N)ncnc21 [GSK2635225] | 0 | 4 | 23 | 22 | 21 | 11 | 26 | 0 | 0 | 17 | 2 | 2 | 21 | 15 | 12 | 8 | 44 | 10 | 0 | 0 |
| COc1cccc(-c2nc(-c3ccccc3)[nH]c2-c2ccncc2)c1 [SB-610250] | 20 | 2 | 12 | 5 | 18 | 0 | 0 | 17 | 0 | 9 | 9 | 25 | 16 | 0 | 24 | 0 | 22 | 31 | 20 | 0 |
| Cc1ccc(NC(=O)c2cccc(N3CCCCC3)c2)cc1-c1ccc(C(=O)NCC2CC2)cc1 [GSK1917008] | 0 | 18 | 35 | 8 | 18 | 33 | 4 | 37 | 3 | 34 | 24 | 41 | 30 | 0 | 27 | 31 | 21 | 0 | 0 | 2 |
| Cc1ccc(O)cc1Nc1ccnc2cc(-c3ccc(CN4CCCCC4)o3)ccc12 [GW557777] | 0 | 2 | 46 | 0 | 99.7 | 94.5 | 94.9 | 96.2 | 99.8 | 90 | 0 | 99.7 | 100 | 98.9 | 95.3 | 99.7 | 83 | 0 | 7 | 0 |
| Nc1ncnc2scc(-c3ccc(NC(=O)Cc4cc(F)ccc4F)cc3)c12.O=C(O)C(F)(F)F [SB-731254-M] | 0 | 0 | 80 | 95.2 | 13 | 100 | 21 | 24 | 0 | 0 | 4 | 0 | 0 | 15 | 0 | 5 | 98.8 | 39 | 0 | 53 |
| N#Cc1cnc2cc(-c3cnc(CNCCN4CCOCC4)s3)ccc2c1Nc1ccc(Oc2ccccc2)cc1 [GW664114] | 5 | 14 | 98.1 | 0 | 8 | 0 | 10 | 11 | 0 | 19 | 0 | 25 | 0 | 7 | 10 | 10 | 21 | 79 | 100 | 100 |
| COc1cccc(C2=C(Nc3cccc(O)c3)C(=O)NC2=O)c1 [SB-390771] | 24 | 9 | 41 | 3 | 0 | 29 | 0 | 27 | 0 | 24 | 10 | 18 | 11 | 16 | 31 | 16 | 49 | 23 | 0 | 2 |
| Cc1ccc(-c2ccc3occ(-c4ccc(S(C)=O)cc4)c3c2)nn1 (stereo not shown) | 33 | 0 | 0 | 0 | 0 | 4 | 6 | 11 | 0 | 21 | 0 | 0 | 0 | 14 | 14 | 6 | 0 | 0 | 0 | 3 |
| CN(c1ccc(NC(=O)N2CCN(CCCN3CCOCC3)CC2)cc1)c1ccnc(Nc2ccc(CS(C)(=O)=O)cc2)n1.Cl [GW830899] | 0 | 0 | 48 | 0 | 48 | 22 | 0 | 4 | 0 | 0 | 0 | 0 | 0 | 4 | 0 | 22 | 81 | 2 | 17 | 0 |
| Cc1ccc(NC(=O)c2ccc(Cl)c(Cl)c2)cc1-c1ccc(C(=O)Nc2ccncc2)cc1 [GSK1398460] | 6 | 7 | 32 | 7 | 13 | 14 | 1 | 32 | 12 | 18 | 9 | 35 | 17 | 17 | 25 | 19 | 16 | 2 | 0 | 4 |
| Cc1cccc(Nc2nc(NCCN)ncc2C(N)=O)c1 [GSK1292139] | 27 | 33 | 15 | 0 | 14 | 0 | 64 | 0 | 0 | 0 | 52 | 58 | 1 | 0 | 0 | 0 | 50 | 4 | 0 | 10 |
| O=C(Nc1n[nH]c2nc(-c3cccc(O)c3)ccc12)C1CC1 [SB-711805] | 86 | 79 | 5 | 0 | 13 | 0 | 19 | 0 | 0 | 15 | 11 | 30 | 14 | 0 | 1 | 5 | 48 | 0 | 0 | 0 |
| CN(C)c1ncnc2nc[nH]c12 [SKF-31736] | 39 | 23 | 0 | 0 | 0 | 0 | 8 | 0 | 0 | 0 | 0 | 0 | 0 | 0 | 0 | 0 | 0 | 24 | 13 | 0 |
| Cc1cc(-c2ccnc(Nc3cccc(C#N)c3)n2)cc(C)c1O [GSK1440913] | 51 | 61 | 38 | 0 | 27 | 24 | 4 | 13 | 0 | 13 | 18 | 21 | 18 | 19 | 18 | 16 | 90.3 | 27 | 7 | 0 |
| Cl.Cl.NC(CNC(=O)c1cc(Br)c(-c2ccnc3[nH]ccc23)s1)c1ccccc1 (stereo not shown) [GSK1322949] | 95 | 80 | 17 | 1 | 24 | 1 | 26 | 0 | 0 | 0 | 10 | 24 | 27 | 15 | 0 | 3 | 75 | 24 | 18 | 0 |
| COc1ccc(C)c(Nc2ccnc(Nc3ccc(-c4cnc[nH]4)cc3)n2)c1.Cl [GW784041] | 0 | 0 | 28 | 0 | 62 | 45 | 3 | 31 | 4 | 12 | 6 | 26 | 14 | 21 | 17 | 60 | 69 | 0 | 89 | 0 |
| COc1cc(Nc2nccc(N3CCC(NC(=O)Nc4ccc5c(c4)OCO5)C3)n2)cc(OC)c1OC (stereo not shown) [GSK1379766] | 0 | 0 | 0 | 0 | 14 | 0 | 0 | 7 | 0 | 4 | 0 | 3 | 7 | 0 | 6 | 0 | 97.6 | 0 | 0 | 31 |
